Screens as filed in PubChem.
Only some compounds are listed: those with a hit (about 4.8% of all), similar ones and a draw of the others.
DAX1 inh-1: DAX1 (NR0B1) inhibitors on StAR promoter, primary screen, cell-based, luminescence, SF-1 (NR5A1), full-length DAX-1; inhibition, % at 6.8 µM; HEK293T StAR-luciferase reporter, SF-1/DAX-1 repression relief; actives 1.1% (n = 370,000);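 active = inhibition above the mean over all tested compounds plus 3 SD, cut at about 3.6% in these data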;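 note: 0% = DAX-1 cells with DMSO and 100% = cells lacking DAX-1 with DMSO; higher inhibition means more luminescence from relief of DAX-1 repression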
ssDAF-12 act: S. stercoralis DAF-12 nuclear receptor activators, primary screen, cell-based, luminescence, HEK293, GRIP1 co-expression, lit1-tk-luc; Nuclear hormone receptor DAF-12 (Strongyloides stercoralis); HEK293 ssDAF-12/GRIP1 lit1-tk-luc reporter; % of 3 µM dafachronic acid response; activation, % at 6.8 µM; actives 1% (n = 370,000); AID 652126, 2013;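 active = activation above the mean over all tested compounds plus 3 SD, cut at about 0.9% in these data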;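 note: 0% = DMSO-only wells and 100% = 3 µM delta7-dafachronic acid wells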
hcDAF-12 act: H. contortus DAF-12 nuclear receptor activators, primary screen, cell-based, luminescence, HEK293, lit1-tk-luc reporter. activation, % at 6.8 µM. AID 652067, 2013. actives 1.4% (n = 370,000). HEK293 hcDAF-12 lit1-tk-luc reporter; 0% DMSO, 100% Δ7-dafachronic acid;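 active = activation above the mean of all tested compounds plus 3 SD, cut at about 5.5% in these data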;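 note: 100% = response to 3 µM Δ7-dafachronic acid high control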
hgDAF12 agonist: H. glycines DAF-12 receptor agonists, primary screen, cell-based, luminescence, HEK293, GAL4 fusion, UAS-luciferase; activation, % at 6.8 µM; AID 687014, 2013; HEK293 GAL4-hgDAF12 UAS-luciferase reporter, agonist luminescence; normalized to butyrate control; actives 1.8% (n = 370,000);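 active = activation above a cutoff set at the mean of all screened compounds plus 3 SD, cut at about 10% in these data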;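 note: 0% = DMSO wells and 100% = sodium butyrate wells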
DAX1 inh-2: DAX1 (NR0B1) inhibitors, primary screen, cell-based, HEK293, Gal4-DAX1, luciferase luminescence | HEK293 Gal4-DAX1 luciferase reporter | inhibition, % at 6.75 µM | actives 0.99% (n = 340,000);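 active = inhibition above the mean over all tested compounds plus 3 SD, cut at about 4.2% in these data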;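 note: 0% = DAX1-transfected cells with DMSO and 100% = empty-vector control cells with DMSO; inhibition shows as a rise in luminescence from relieved DAX1 repression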
Rev-erbA mod: modulators of Rev-erb alpha DNA binding, primary screen, biochemical, FITC-DNA, fluorescence polarization, uHTS; Nuclear receptor subfamily 1 group D member 1 (Homo sapiens), P20393; Rev-erbα–FITC-DNA binding, 90 min; activity, % at 10 µM; actives 0.79% (n = 370,000); AID 1259318, 2017;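 active = activity above about 14%, limit read from the data; passing the limit was not always enough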;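 note: 0% = DMSO wells with 35 nM protein and 100% = DMSO wells with 750 nM protein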
Target sequence (P20393 whole entry, looked up): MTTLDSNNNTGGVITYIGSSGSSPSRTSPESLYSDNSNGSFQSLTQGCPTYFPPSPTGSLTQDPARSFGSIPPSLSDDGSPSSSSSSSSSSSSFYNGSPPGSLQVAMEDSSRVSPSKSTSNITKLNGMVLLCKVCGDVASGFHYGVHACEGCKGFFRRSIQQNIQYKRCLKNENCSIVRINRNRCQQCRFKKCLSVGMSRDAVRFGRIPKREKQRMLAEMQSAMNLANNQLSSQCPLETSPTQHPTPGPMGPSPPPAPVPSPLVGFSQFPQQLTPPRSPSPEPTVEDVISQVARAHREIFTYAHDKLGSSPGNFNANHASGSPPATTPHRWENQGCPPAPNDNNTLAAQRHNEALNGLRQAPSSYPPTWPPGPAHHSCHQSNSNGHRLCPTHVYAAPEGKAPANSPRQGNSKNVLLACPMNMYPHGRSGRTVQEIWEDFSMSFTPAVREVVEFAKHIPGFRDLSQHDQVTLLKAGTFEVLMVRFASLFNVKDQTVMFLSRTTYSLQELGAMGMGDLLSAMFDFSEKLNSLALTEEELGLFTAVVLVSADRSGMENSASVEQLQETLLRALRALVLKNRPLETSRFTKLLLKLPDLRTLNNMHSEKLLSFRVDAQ
Rev-erbA confirm: modulators of Rev-erb alpha DNA binding, confirmation, biochemical, FITC-DNA, fluorescence polarization, single point; shares compounds with Rev-erbA mod; 90 min; activation, % at 25 µM; actives 61% (n = 3,000); AID 1259319, 2017;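 active = activation at or above a set limit, or at least 3 SD above the negative control mean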;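 note: 0% = 35 nM protein with DMSO and 100% = 750 nM protein high control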
RORg counter: modulation of RORgamma DNA binding, dose response, counter-screen for Rev-erb alpha modulator project, biochemical, fluorescence polarization, FITC-DNA; shares compounds with Rev-erbA mod; purified RORgamma protein-FITC-DNA binding; IC50, µM; actives 8% (n = 910); AID 1259320, 2017;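 active = Compounds whose fitted half-maximal concentration for disrupting protein-DNA binding is below 10 micromolar; the record names Rev-erb in its text, so the target is in doubt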
* marks the source's active call; other numbers are inactive results.

How did CSc1sc(-c2nnc(SCC(=O)Nc3ccc(Cl)cc3)n2C)c2c1C=CCC2 do in these assays?
DAX1 inh-1: 0; ssDAF-12 act: -1; hcDAF-12 act: 0; hgDAF12 agonist: -1; Rev-erbA mod: 33*; Rev-erbA confirm: 7

Results for C=CCN1CC(COCc2ccccc2)OCCS1(=O)=O (stereo not drawn) ?
DAX1 inh-1: 0; ssDAF-12 act: 0; hcDAF-12 act: -1; hgDAF12 agonist: 0; Rev-erbA mod: -7

Results for Cc1csc(SCC(=O)N(C)CC(=O)Nc2ccc(F)cc2)n1 ?
DAX1 inh-2: 2

What do the screens show for `N#Cc1ccc(-c2ccccc2)nc1SCC(=O)c1cccc(Cl)c1`?
DAX1 inh-1: 0; ssDAF-12 act: -1; hcDAF-12 act: -1; hgDAF12 agonist: 0; DAX1 inh-2: 0; Rev-erbA mod: 38*; Rev-erbA confirm: 18*

What do the screens show for `CCC(C(=O)NCCCN1CCN(C)CC1)n1nc(C)c2sc3ccccc3c2c1=O` (stereo not drawn)?
DAX1 inh-1: 0; ssDAF-12 act: -1; hcDAF-12 act: 0; hgDAF12 agonist: 0; DAX1 inh-2: 0; Rev-erbA mod: 4

Results for C#CCNC(=O)C[C@H]1C[C@@]2(C(=O)OC)C(=C[C@H](C3CCCC3)O[C@@H]2C)N(CCc2ccc(OC)c(OC)c2)C1=O ?
DAX1 inh-1: 0; ssDAF-12 act: -2; hcDAF-12 act: -1; hgDAF12 agonist: 1; Rev-erbA mod: 2

What do the screens show for `C[C@H](O)[C@@H]1C(=O)N2CCc3c([nH]c4cccc(-c5ccccc5)c34)[C@@H]2C[C@@H]1N(C)C(=O)c1ccco1`?
DAX1 inh-1: -1; ssDAF-12 act: -1; hcDAF-12 act: 0; hgDAF12 agonist: 1; Rev-erbA mod: 4

Results for Cc1nc(NC(=O)C2CC2)sc1C(=O)Nc1ccc(Br)cc1 ?
DAX1 inh-1: 0; ssDAF-12 act: -2; hcDAF-12 act: -2; hgDAF12 agonist: -2; DAX1 inh-2: -1; Rev-erbA mod: 38*; Rev-erbA confirm: 27*

What do the screens show for `Cc1cc(C)c2c(=O)[nH]c(=O)n(Cc3ccccc3)c2n1`?
DAX1 inh-1: 0; ssDAF-12 act: -1; hcDAF-12 act: 0; hgDAF12 agonist: -1; DAX1 inh-2: 1; Rev-erbA mod: 23*; Rev-erbA confirm: 15

Results for CCOC(=O)/C(=C/C=C1\Sc2cc(C)c(C)cc2N1CC)C(C)=O ?
DAX1 inh-1: -1; ssDAF-12 act: -1; hcDAF-12 act: -2; hgDAF12 agonist: 0; DAX1 inh-2: -3; Rev-erbA mod: 32*; Rev-erbA confirm: 5

Results for COc1ccccc1N1N=C(C(=O)c2ccccc2)C2C(=O)N(c3ccc(Br)cc3)C(=O)C21 (stereo not drawn) ?
DAX1 inh-1: 0; ssDAF-12 act: 0; hcDAF-12 act: -1; hgDAF12 agonist: -2; Rev-erbA mod: 29*; Rev-erbA confirm: 31*; RORg counter: >40

Results for COc1ccc2nc(SC)c(C#N)cc2c1 ?
DAX1 inh-1: 0; ssDAF-12 act: -2; hcDAF-12 act: -1; hgDAF12 agonist: 2; DAX1 inh-2: 1; Rev-erbA mod: 42*; Rev-erbA confirm: 47*; RORg counter: >40

What do the screens show for `CCCCc1nc2cc(C(=O)N3CCC[C@H]3CO)ccc2o1`?
DAX1 inh-1: 2; ssDAF-12 act: 0; hcDAF-12 act: 2; hgDAF12 agonist: 4; DAX1 inh-2: 2; Rev-erbA mod: -4

How did O=C(COC(=O)c1c[nH]c(=O)[nH]c1=O)Nc1ccccc1F do in these assays?
DAX1 inh-1: 0; ssDAF-12 act: -1; hcDAF-12 act: 0; hgDAF12 agonist: -2; DAX1 inh-2: 0; Rev-erbA mod: -1

Results for COC(=O)[C@]12C[C@H](CC(=O)N3CCCC3)C(=O)N(Cc3ccco3)C1=C[C@H](C1CCCC1)O[C@@H]2C ?
DAX1 inh-1: -1; ssDAF-12 act: -1; hcDAF-12 act: -2; hgDAF12 agonist: -1; Rev-erbA mod: -7

How did COc1ccc(NC(=O)CSc2ccccn2)cc1 do in these assays?
DAX1 inh-1: 1; ssDAF-12 act: -1; hcDAF-12 act: 1; hgDAF12 agonist: 5; DAX1 inh-2: 0; Rev-erbA mod: -5

What do the screens show for `CCN(CC)c1ccc2cc(C(=O)NCc3ccc(F)cc3)c(=N)oc2c1`?
DAX1 inh-1: 0; ssDAF-12 act: -1; hcDAF-12 act: 1; hgDAF12 agonist: -1; DAX1 inh-2: 3; Rev-erbA mod: 40*; Rev-erbA confirm: 32*; RORg counter: >40

What do the screens show for `Cc1sc2ncnc(N3CCC(C(=O)Nc4nnc(CC(C)C)s4)CC3)c2c1C`?
DAX1 inh-1: -1; ssDAF-12 act: -1; hcDAF-12 act: -1; hgDAF12 agonist: 0; DAX1 inh-2: 0; Rev-erbA mod: 17*; Rev-erbA confirm: 12

Results for C#CCN1C(=O)[C@]2(NCCc3c2[nH]c2ccc(OC)cc32)c2ccccc21 ?
DAX1 inh-1: 0; ssDAF-12 act: -1; hcDAF-12 act: 0; hgDAF12 agonist: 2; Rev-erbA mod: -3

Results for COC(=O)c1cc2c(c3c4ccccc4n(S(=O)(=O)c4ccc(OC)cc4)c13)C(=O)N(Cc1ccco1)C2 ?
DAX1 inh-1: -2; ssDAF-12 act: -1; hcDAF-12 act: 0; hgDAF12 agonist: -2; Rev-erbA mod: -2

How did COc1ccc(S[C@]2(C(=O)N3CCCC3)CC(=O)N(S(=O)(=O)c3ccc(F)cc3)[C@@H]2c2ccc(OC)cc2)cc1 do in these assays?
DAX1 inh-1: -3; ssDAF-12 act: -1; hcDAF-12 act: 0; hgDAF12 agonist: 0; Rev-erbA mod: -2
